# Data reported in PubChem BioAssay AID1259422 (The Scripps Research Institute Molecular Screening Center, 2018).
# Among all 640,000 compounds or so, about 9,300 (1.5%) were called active. This is one part of a sample in which actives are shown more often than they occur. Unmarked numbers belong to inactive results. No stated cut-off is given here; in the data, active means inhibition above about 32%; inactive means the rest.
# Assay: TEAD-YAP interaction inhibition, primary screen, TEAD-YAP interaction inhibitor project, luminescence, HEK-TIYL cells (AID 1259422);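 further: 0% = median of test compound wells and 100% = reference inhibitor wells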
# Conditions: TEAD-Gal4/YAP UAS-luciferase luminescence, at 9.12 µM, active compounds read high
row,SMILES,inhibition
1,COc1ccccc1N1CCN(S(=O)(=O)c2ccccc2[N+](=O)[O-])CC1,13%
2,CCNC(=O)CCc1nc(-c2cccc(C)c2)no1,-13.2%
3,CCOc1ccc(-c2cn(-c3ccc(OC)cc3)c(SCC(=O)Nc3ccccc3C)n2)cc1,-24.2%
4,CCOc1cc(C(=O)OCc2cc(C(C)=O)ccc2OC)cc(OCC)c1OCC,-5.65%
5,CCOc1ccccc1C1C(C(=O)OC)=C(C)NC2=C1C(=O)CC(c1ccccc1)C2 (stereo not drawn),-5.16%
6,Cc1nc(C)n(-c2ccc(Nc3ncc4ccc(-c5cnn(C)c5)cc4n3)cc2)n1,84.9% (active)
7,Cn1cc(-c2nc(Nc3ccc(-n4cnc(N5CCC(O)CC5)n4)cc3)ncc2Br)cn1,85.4% (active)
8,Cc1cc(Cl)c(S(=O)(=O)N2CCCc3ccccc32)cc1OCC(N)=O,4.13%
9,COc1ccc(C)c(Cn2c(-c3nonc3N)nc3ccccc32)c1,53.5% (active)
10,CCCCOC(=O)C1=C(C)NC2=C(C(=O)CC(C)(C)C2)C1c1ccc(Cl)cc1Cl (stereo not drawn),1.21%
11,Cn1nccc1Nc1cc(Nc2ccc(N3CCOCC3)cc2)ncn1,2.78%
12,COC(=O)COc1ccc(/C=C2/NC(=O)N(c3ccccc3)C2=O)cc1OC,11.3%
13,O=S(=O)(c1ccc(Cl)c(C(F)(F)F)c1)N1CCNCC1,3.58%
14,COC(=O)c1cc(S(=O)(=O)Nc2ccc(C(C)=O)cc2)cn1C,-5.94%
15,CCCNC(=O)Cn1c(=O)oc2cc(Cl)ccc21,1.41%
16,CC(=O)Nc1ccc(-c2nc(-c3ccccc3)c3cc(C)ccc3n2)cc1,7.4%
17,CC(=O)Nc1cccc(-c2csc(C)n2)c1,-2.27%
18,COC(=O)C1C(=O)NC(SCC(=O)Nc2ccc(OC)cc2)=C(C#N)C1c1ccc(C)cc1 (stereo not drawn),-9.22%
19,Cc1ccc(-c2ncn(-c3ccc(Nc4ncc(F)c(-c5cccc(N6CCOCC6)c5)n4)cc3)n2)cn1,28.1%
20,O=C(NCCc1ccc(Cl)cc1)c1ccc2c(=O)n(CCc3ccccc3)c(=S)[nH]c2c1,6.42%
21,O=[N+]([O-])c1ccc(S(=O)(=O)NCCSCc2ccco2)cc1,6.05%
22,CC(C)N(C)C1CCN(S(=O)(=O)c2cccc([N+](=O)[O-])c2)CC1,-1.4%
23,CC(C)c1ccc(CN[C@H]2C[C@H]3C(=O)N[C@H]([C@H](C)O)C(=O)N3C2)cc1,1.15%
24,Cn1c(/C(C#N)=C/c2ccccc2)nc2ccccc21,2.92%

row,SMILES,inhibition
1,O=C(CSc1nnc(NC(=O)C2CCC2)s1)NCc1cccs1,5.18%
2,CCOC(=O)C1=C(c2ccc(OC)cc2)C(=O)c2ccccc2C1=O,96% (active)
3,Cc1c(/C=N\NC(=O)c2cc3ccccc3o2)c2ccccc2n1C,49.3% (active)
4,CCn1cc(C(=O)Nc2ccc(N3CCOCC3)cc2)c(=O)c2ccc(C)nc21,-7.7%
5,N#C/C(=C/c1ccccc1F)C(=O)NCCc1c[nH]c2ccccc12,12.4%
6,CCCc1cc(=O)[nH]c2nnc(SCC(=O)Nc3cc(OC)ccc3OC)n12,-0.38%
7,O=C(NCc1ccc(F)cc1)c1ccc2nc3[nH]c4ccccc4c3nc2c1,4.49%
8,COc1cccc(-c2cnn3c(N4CCC(O)CC4)ccnc23)c1,21.5%
9,COCCCNC(=O)Cn1cc(/C=C(\C#N)C(=O)NCc2ccco2)c2ccccc21,3.94%
10,c1ccc(CNc2nc(Nc3cccnc3)nc3c2ncn3-c2ccccc2)cc1,25.2%
11,COc1cccc(/C=C2\SC(=S)N(c3ccc(C(=O)O)c(O)c3)C2=O)c1OC,47.1% (active)
12,Cc1cccc(N2C(=O)NC(=O)/C(=C\c3ccc(I)o3)C2=O)c1C,-0.13%
13,Cn1c(Nc2nc(NCCN3CCOCC3)c3ncn(-c4ccccc4)c3n2)nc2ccccc21,25.9%
14,CC(=O)c1c(C)[nH]c(C(=O)N2CCN(c3ccc(Cl)cc3)CC2)c1C,12.3%
15,CCNc1nc(Nc2cc(OC)c(OC)c(OC)c2)c2ncn(-c3ccsc3)c2n1,48.6% (active)
16,O=C1c2cc(O)ccc2-c2ccc(O)cc21,-8.01%
17,COCCNc1c(C(C)Cc2ccc3c(c2)OCO3)nc2cnccn12 (stereo not drawn),-1.93%
18,O=C(Nc1ccc(N2CCC(N3CCN(CCO)CC3)CC2)cc1)c1cccc(Cl)c1,-1.49%
19,COc1ccc(C(=O)Nc2nc(C(C)(C)C)cs2)c(OC)c1,-70.6%
20,NC(=O)c1ccc(N=Cc2cccc(O)c2O)cc1,-12.1%
21,O=C(c1c[nH]c(=O)n(-c2ccc(F)c(Cl)c2)c1=O)N1CCCc2ccccc21,38.2% (active)
22,O=C(CC(O)(C(F)(F)F)C(F)(F)F)Nc1ccc(Cl)c(Cl)c1,58.9% (active)
23,CC(C(=O)O)c1ccc(NC(=O)OC(C)(C)C)cc1 (stereo not drawn),32.1% (active)
24,Cc1cccc(-c2nc(-c3ccc(Cl)cc3)no2)c1,-40.1%
